Assay results from PubChem BioAssay (EPA / NIEHS).
Active and inactive are the calls of the source. The calls were made as follows: active = hit-call score of the fitted dose curve at least 0.9, where 1 is the maximum; inactive = score below 0.9.

Tests used:
Conditions in all cases: mRNA level, 48 h; actives raise or lower the signal
[1] = read-out: Early growth response protein 1 (EGR1) transcription factor, EGR1 (gene 1958); test: LTEA_HepaRG_EGR1: Life Technologies and Expression Analysis (LTEA) Assay for Early growth response protein 1 (EGR1) transcription factor using HepaRG (AID 2283490)
How it was run: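 EGR1 expression change in human HepaRG after 48 h chemical exposure, assessed by housekeeping-normalized qRT-PCR; concentration-response up to 100 uM, fitted in both directions against DMSO controls.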

[2] = read-out: Ezrin (EZR), EZR (gene 7430); test: LTEA_HepaRG_EZR: Life Technologies and Expression Analysis (LTEA) Assay for Ezrin (EZR) using HepaRG (AID 2283491)
How it was run: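 Read-out is EZR transcript level by qRT-PCR, normalized to three housekeeping genes and fitted bidirectionally against the DMSO control. Human HepaRG cells received test chemicals for 48 h at eight half-log concentrations up to 100 uM in 0.5% DMSO.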

[3] = read-out: Cytochrome P450 3A7 (Homo sapiens) (UniProt P24462); test: LTEA_HepaRG_CYP3A7: Life Technologies and Expression Analysis (LTEA) Assay for CYP3A7 using HepaRG (AID 2283492)
How it was run: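 Differentiated HepaRG cells in serum-free induction medium exposed 48 h in duplicate to 8-point half-log series from 100 uM top in 0.5% DMSO. CYP3A7 mRNA by qRT-PCR, normalized to ACTB/GAPDH/POLR2A, bidirectional fit versus DMSO.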

CYP3A5 (gene 1577) = test: LTEA_HepaRG_CYP3A5: Life Technologies and Expression Analysis (LTEA) Assay for CYP3A5 using HepaRG (AID 2283493)
How it was run: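 Readout was CYP3A5 mRNA by qRT-PCR. HepaRG cultures were exposed for 48 h in serum-free induction medium to chemicals at up to 100 uM, and responses were fitted in both directions relative to DMSO vehicle.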

[4] = read-out: Fatty Acid-Binding Protein 1 (FABP1), FABP1 (gene 2168); test: LTEA_HepaRG_FABP1: Life Technologies and Expression Analysis (LTEA) Assay for Fatty Acid-Binding Protein 1 (FABP1) using HepaRG (AID 2283494)
How it was run: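 Values reflect bidirectional concentration-response fitting of FABP1 mRNA change against 0.5% DMSO controls. Human HepaRG cultures received eight half-log doses (top 100 uM) for 48 h; expression quantified by TaqMan qRT-PCR with housekeeping-gene normalization.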

[5] = read-out: Cytochrome P450 4A22 (Homo sapiens) (UniProt Q5TCH4); test: LTEA_HepaRG_CYP4A22: Life Technologies and Expression Analysis (LTEA) Assay for Cytochrome P450 4A22 (CYP4A22) using HepaRG (AID 2283495)
How it was run: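 Differentiated HepaRG cells in serum-free induction medium exposed 48 h in duplicate to eight half-log concentrations up to 100 uM in 0.5% DMSO. CYP4A22 mRNA quantified by TaqMan qRT-PCR, normalized to ACTB, GAPDH and POLR2A; bidirectional fit versus DMSO.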

[6] = read-out: Cytochrome P450 7A1 (Homo sapiens) (UniProt P22680); test: LTEA_HepaRG_CYP7A1: Life Technologies and Expression Analysis (LTEA) Assay for Cytochrome P450 7A1 (CYP7A1) using HepaRG (AID 2283496)
How it was run: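 Using 0.5% DMSO as vehicle and baseline, chemicals were tested in duplicate over an 8-point range from 100 uM on HepaRG cells for 48 h; qRT-PCR signals were normalised to ACTB, GAPDH and POLR2A.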

[7] = read-out: Glutathione S-Transferase (GSTA2), GSTA2 (gene 2939); test: LTEA_HepaRG_GSTA2: Life Technologies and Expression Analysis (LTEA) Assay for Glutathione S-Transferase (GSTA2) using HepaRG (AID 2283497)
How it was run: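 Oxidative-stress marker GSTA2 is quantified by TaqMan qRT-PCR in HepaRG cultures treated 48 h across an eight-point range to 100 uM. Expression is normalized to endogenous controls and compared with 0.5% DMSO vehicle.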

[8] = read-out: Glutamate-cysteine ligase catalytic (GCLC), GCLC (gene 2729); test: LTEA_HepaRG_GCLC: Life Technologies and Expression Analysis (LTEA) Assay for Glutamate-cysteine ligase catalytic (GCLC) using HepaRG (AID 2283498)
How it was run: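 Oxidative-stress marker GCLC is measured as mRNA change in human HepaRG liver cells after 48 h chemical treatment in 0.5% DMSO, eight concentrations from 100 uM. Activity is fitted bidirectionally against vehicle.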

[9] = read-out: growth arrest and DNA damage 45 (GADD45G), GADD45G (gene 10912); test: LTEA_HepaRG_GADD45G: Life Technologies and Expression Analysis (LTEA) Assay for growth arrest and DNA damage 45 (GADD45G) using HepaRG (AID 2283499)
How it was run: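 Differentiated human HepaRG cells, 48 h post-plating, exposed 48 h in serum-free induction medium to 8 half-log concentrations (top 100 uM, 0.5% DMSO) in duplicate. GADD45G mRNA measured by Fluidigm TaqMan qRT-PCR, normalized to ACTB, GAPDH, POLR2A; bidirectional fit versus DMSO.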

[10] = read-out: Glutamate-cysteine ligase regulatory (GCLM), GCLM (gene 2730); test: LTEA_HepaRG_GCLM: Life Technologies and Expression Analysis (LTEA) Assay for Glutamate-cysteine ligase regulatory (GCLM) using HepaRG (AID 2283500)
How it was run: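 In this multiplexed HepaRG gene-expression assay, GCLM mRNA change after 48 h treatment (8 concentrations, max 100 uM) was scored against DMSO by bidirectional curve fitting.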

[11] = read-out: Glutathione S-transferase M3 (GSTM3), GSTM3 (gene 2947); test: LTEA_HepaRG_GSTM3: Life Technologies and Expression Analysis (LTEA) Assay for Glutathione S-transferase M3 (GSTM3) using HepaRG (AID 2283501)
How it was run: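 Differentiated human HepaRG cells were exposed in duplicate for 48 h in serum-free induction medium, 8 points from 100 uM top in half-log steps, 0.5% DMSO. GSTM3 mRNA was measured by TaqMan qRT-PCR, normalized to ACTB, GAPDH and POLR2A; bidirectional fit versus DMSO.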

[12] = read-out: Heat shock 70 kDa protein 1 (HSPA1A), gene 3303; test: LTEA_HepaRG_HSPA1A: Life Technologies and Expression Analysis (LTEA) Assay for Heat shock 70 kDa protein 1 (HSPA1A) using HepaRG (AID 2283502)
How it was run: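 An oxidative-stress marker readout: HepaRG cells treated 48 h in duplicate with an eight-point series (highest 100 uM) had HSPA1A mRNA quantified by TaqMan qRT-PCR. Activity was fitted in both directions using 0.5% DMSO as baseline.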

[13] = read-out: Hypoxia-inducible factor 1-alpha (Homo sapiens) (UniProt Q16665); test: LTEA_HepaRG_HIF1A: Life Technologies and Expression Analysis (LTEA) Assay for Hypoxia-inducible factor 1 (HIF1A) Trancription factor using HepaRG (AID 2283503)
How it was run: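 Gain- or loss-of-signal HIF1A mRNA changes are fitted against a DMSO baseline. HepaRG cultures receive eight concentrations, highest 100 uM, for 48 h in serum-free induction medium with 0.5% DMSO.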

[14] = read-out: 3-Hydroxy-3-Methylglutaryl-CoA Synthase 2 (HMGCS2), HMGCS2 (gene 3158); test: LTEA_HepaRG_HMGCS2: Life Technologies and Expression Analysis (LTEA) Assay for 3-Hydroxy-3-Methylglutaryl-CoA Synthase 2 (HMGCS2) using HepaRG (AID 2283504)
How it was run: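 Human HepaRG cells in serum-free induction medium were exposed in duplicate for 48 h to 8-point half-log series from 100 uM top in 0.5% DMSO. HMGCS2 mRNA measured by TaqMan qRT-PCR, normalised to ACTB, GAPDH, POLR2A; bidirectional fit versus DMSO.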

HGF (gene 3082) = test: LTEA_HepaRG_HGF: Life Technologies and Expression Analysis (LTEA) Assay for Hepatocyte Growth Facto (HGF) using HepaRG (AID 2283505)
How it was run: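 Differentiated HepaRG cells in serum-free induction medium exposed 48 h in duplicate, 8 half-log concentrations from 100 uM in 0.5% DMSO. HGF mRNA by qRT-PCR, normalised to ACTB, GAPDH, POLR2A; bidirectional fitting.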

[15] = read-out: Intercellular Adhesion Molecule 1 (ICAM1), ICAM1 (gene 3383); test: LTEA_HepaRG_ICAM1: Life Technologies and Expression Analysis (LTEA) Assay for Intercellular Adhesion Molecule 1 (ICAM1) using HepaRG (AID 2283507)
How it was run: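 Differentiated human HepaRG cells in serum-free induction medium exposed 48 h in duplicate to 8 half-log concentrations (top 100 uM, 0.5% DMSO). ICAM1 mRNA quantified by TaqMan qRT-PCR, normalized to ACTB, GAPDH and POLR2A; bidirectional fitting versus DMSO.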

[16] = read-out: Insulin-like growth factor-binding protein 1 (IGFBP1), IGFBP1 (gene 3484); test: LTEA_HepaRG_IGFBP1: Life Technologies and Expression Analysis (LTEA) Assay for Insulin-like growth factor-binding protein 1 (IGFBP1) using HepaRG (AID 2283508)
How it was run: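 HepaRG cells, plated 48 h then switched to serum-free induction medium, exposed in duplicate for 48 h to 8-point half-log series from 100 uM in 0.5% DMSO. mRNA measured by qRT-PCR, normalized to ACTB/GAPDH/POLR2A; bidirectional fit versus DMSO.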

[17] = read-out: Interleukin 6 (IL6), IL6 (gene 3569); test: LTEA_HepaRG_IL6: Life Technologies and Expression Analysis (LTEA) Assay for Interleukin 6 (IL6) using HepaRG (AID 2283509)
How it was run: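 Changes in IL6 mRNA, up or down relative to 0.5% DMSO controls, were derived from concentration-response curves in human HepaRG cells treated for 48 h at up to 100 uM, with ACTB, GAPDH and POLR2A as normalizers.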

[18] = read-out: Interleukin 6 Receptor (IL6R), IL6R (gene 3570); test: LTEA_HepaRG_IL6R: Life Technologies and Expression Analysis (LTEA) Assay for Interleukin 6 Receptor (IL6R) using HepaRG (AID 2283510)
How it was run: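 In this HepaRG screen, test chemicals act on cells for 48 h at up to 100 uM (eight half-log points, duplicate wells). IL6R expression is quantified by qRT-PCR after normalization to ACTB, GAPDH and POLR2A, with DMSO as baseline.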

Measured: outcome

Cytochrome P450 3A7 (Homo sapiens), sequence (P24462 whole entry, looked up): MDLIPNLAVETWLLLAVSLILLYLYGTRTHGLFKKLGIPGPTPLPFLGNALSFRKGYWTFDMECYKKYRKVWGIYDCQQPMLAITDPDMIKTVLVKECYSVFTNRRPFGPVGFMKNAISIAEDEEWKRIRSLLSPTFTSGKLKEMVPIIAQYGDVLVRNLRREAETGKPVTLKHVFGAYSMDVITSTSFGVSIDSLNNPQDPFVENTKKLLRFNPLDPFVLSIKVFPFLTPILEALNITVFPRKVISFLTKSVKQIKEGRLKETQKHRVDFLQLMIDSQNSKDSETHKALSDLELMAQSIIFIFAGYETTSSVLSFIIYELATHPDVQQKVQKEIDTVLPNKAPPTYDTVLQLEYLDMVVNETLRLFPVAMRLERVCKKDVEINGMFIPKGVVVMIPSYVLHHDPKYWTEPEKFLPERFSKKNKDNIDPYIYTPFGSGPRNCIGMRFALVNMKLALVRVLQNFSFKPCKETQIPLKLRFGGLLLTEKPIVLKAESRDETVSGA
Hypoxia-inducible factor 1-alpha (Homo sapiens), sequence (Q16665 whole entry, looked up): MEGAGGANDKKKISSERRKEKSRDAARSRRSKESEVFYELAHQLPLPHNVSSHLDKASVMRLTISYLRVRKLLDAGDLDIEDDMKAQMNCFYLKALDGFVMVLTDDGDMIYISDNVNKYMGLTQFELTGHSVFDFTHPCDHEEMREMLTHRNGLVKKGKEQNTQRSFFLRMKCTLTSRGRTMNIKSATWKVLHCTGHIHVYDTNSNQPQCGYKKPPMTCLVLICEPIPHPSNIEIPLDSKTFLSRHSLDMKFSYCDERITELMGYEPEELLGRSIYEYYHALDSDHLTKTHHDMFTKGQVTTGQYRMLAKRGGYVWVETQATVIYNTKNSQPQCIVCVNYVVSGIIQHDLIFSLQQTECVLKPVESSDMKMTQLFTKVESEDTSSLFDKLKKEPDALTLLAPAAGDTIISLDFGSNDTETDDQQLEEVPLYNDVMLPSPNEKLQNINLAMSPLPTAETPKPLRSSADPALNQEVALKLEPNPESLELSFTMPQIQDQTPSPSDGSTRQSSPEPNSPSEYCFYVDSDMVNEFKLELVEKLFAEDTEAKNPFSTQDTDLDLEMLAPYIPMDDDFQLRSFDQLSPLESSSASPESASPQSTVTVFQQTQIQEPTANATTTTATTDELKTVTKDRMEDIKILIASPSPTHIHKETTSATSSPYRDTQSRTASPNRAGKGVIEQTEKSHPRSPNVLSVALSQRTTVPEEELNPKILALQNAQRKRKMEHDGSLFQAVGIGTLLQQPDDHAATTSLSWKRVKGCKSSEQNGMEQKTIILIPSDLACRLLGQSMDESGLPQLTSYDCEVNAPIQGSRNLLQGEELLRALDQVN

CS(=O)(=O)OCCCCOS(C)(=O)=O
inactive: all assays above
